Several values for one entry are separate records, joined by “and”; a condition that tells them apart may be missing. Equal values may be shown once. In all, about 5,500 compounds went through this assay and about 2,000 (36%) were called active. Not shown: some 18% with an inconclusive outcome. No stated cut-off is given here; in the data, active means normalized growth mostly below about 0.91 (no sharp cut-off); inconclusive means no clear call, values can overlap the other calls; inactive means mostly above about 0.92. The list shows a part of the results.
Assay: chemical genetic growth profiling, strain panel (AID 1159580);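 further: tested at 20 µM; growth read once vehicle control cultures reached saturation at 30 °C; 1 = growth at the plate median or of vehicle wells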
Conditions: growth OD

Measured: normalized growth

CCCCNc1ccc(C(=O)OCCN(C)C)cc1
inactive: S. cerevisiae deletion strains, locus YJR075W, strain HOC1, stronger effect = lower value 1.02 | S. cerevisiae deletion strains, locus YKL009W, strain mrt4, stronger effect = lower value 1.02 | S. cerevisiae deletion strains, locus YKL068W, stronger effect = lower value 1.01 | S. cerevisiae deletion strains, locus YKL085W, strain MDH1 (second series), stronger effect = lower value 1.01 | S. cerevisiae deletion strains, locus YKL085W, strain MDH1, stronger effect = lower value 1.01 | S. cerevisiae deletion strains, locus YKL160W, strain elf1, stronger effect = lower value 1.03 | S. cerevisiae deletion strains, locus YKL190W, strain CNB1, stronger effect = lower value 1.01 | S. cerevisiae deletion strains, locus YKR001C, strain vps1, stronger effect = lower value 1.01 | S. cerevisiae deletion strains, locus YKR026C, strain gcn3, stronger effect = lower value 1.01 | S. cerevisiae deletion strains, locus YKR091W, strain srl3, stronger effect = lower value 1.01 | S. cerevisiae deletion strains, locus YLL001W, strain dnm1, stronger effect = lower value 1 | S. cerevisiae deletion strains, locus YLL026W, stronger effect = lower value 1.01 | S. cerevisiae deletion strains, locus YLL041C, strain sdh2, stronger effect = lower value 0.998 | S. cerevisiae deletion strains, locus YLR027C, strain aat2, stronger effect = lower value 1.01 | S. cerevisiae deletion strains, locus YLR039C, strain RIC1, stronger effect = lower value 1.14 | S. cerevisiae deletion strains, locus YLR058C, strain SHM2, stronger effect = lower value 1.01 | S. cerevisiae deletion strains, locus YLR102C, strain apc9, stronger effect = lower value 1.02 | S. cerevisiae deletion strains, locus YLR113W, strain HOG1, stronger effect = lower value 0.982 | S. cerevisiae deletion strains, locus YLR221C, strain rsa3, stronger effect = lower value 0.975 | S. cerevisiae deletion strains, locus YLR258W, strain gsy2, stronger effect = lower value 1.02 | S. cerevisiae deletion strains, locus YLR262C, strain YPT6 (second series), stronger effect = lower value 1.05 | S. cerevisiae deletion strains, locus YLR262C, strain YPT6, stronger effect = lower value 1.13 | S. cerevisiae deletion strains, locus YLR268W, strain sec22, stronger effect = lower value 1.04 | S. cerevisiae deletion strains, locus YLR320W, strain mms22, stronger effect = lower value 0.988 | S. cerevisiae deletion strains, locus YLR330W, strain CHS5, stronger effect = lower value 1 | S. cerevisiae deletion strains, locus YLR342W, strain FKS1 (second series), stronger effect = lower value 1 | S. cerevisiae deletion strains, locus YLR342W, strain FKS1, stronger effect = lower value 1.02 | S. cerevisiae deletion strains, locus YLR357W, strain rsc2, stronger effect = lower value 1.13 | S. cerevisiae deletion strains, locus YLR370C, strain arc18, stronger effect = lower value 1.01 | S. cerevisiae deletion strains, locus YLR371W, strain rom2, stronger effect = lower value 1.02 | S. cerevisiae deletion strains, locus YLR384C, strain iki3, stronger effect = lower value 1.02 | S. cerevisiae deletion strains, locus YLR418C, strain cdc73, stronger effect = lower value 1.01 | S. cerevisiae deletion strains, locus YML016C, strain PPZ1, stronger effect = lower value 1 | S. cerevisiae deletion strains, locus YML032C, strain rad52, stronger effect = lower value 1.02 | S. cerevisiae deletion strains, locus YML120C, strain ndi1, stronger effect = lower value 0.995 | S. cerevisiae deletion strains, locus YML124C, strain tub3, stronger effect = lower value 1.02 | S. cerevisiae deletion strains, locus YMR058W, strain fet3, stronger effect = lower value 1.02 | S. cerevisiae deletion strains, locus YMR078C, strain ctf18, stronger effect = lower value 1.02 | S. cerevisiae deletion strains, locus YMR125W, strain sto1, stronger effect = lower value 1.05 | S. cerevisiae deletion strains, locus YMR129W, stronger effect = lower value 1.01 | S. cerevisiae deletion strains, locus YMR205C, strain PFK2, stronger effect = lower value 1.02 | S. cerevisiae deletion strains, locus YMR223W, strain ubp8, stronger effect = lower value 1.01 | S. cerevisiae deletion strains, locus YMR231W, strain pep5, stronger effect = lower value 1.02 | S. cerevisiae deletion strains, locus YMR307W, strain GAS1, stronger effect = lower value 0.943 and 1.02 | S. cerevisiae deletion strains, locus YNL067W, strain RPL9B, stronger effect = lower value 1.01 | S. cerevisiae deletion strains, locus YNL071W, strain lat1, stronger effect = lower value 1.02 | S. cerevisiae deletion strains, locus YNL128W, strain TEP1, stronger effect = lower value 1.02 | S. cerevisiae deletion strains, locus YNL153C, strain GIM3, stronger effect = lower value 1 | S. cerevisiae deletion strains, locus YNL175C, strain NOP13, stronger effect = lower value 1.01 | S. cerevisiae deletion strains, locus YNL183C, strain NPR1, stronger effect = lower value 0.93 | S. cerevisiae deletion strains, locus YNL197C, strain WHI3, stronger effect = lower value 0.982 | S. cerevisiae deletion strains, locus YNL209W, strain ssb2, stronger effect = lower value 1.02 | S. cerevisiae deletion strains, locus YNL224C, strain SQS1, stronger effect = lower value 0.99 | S. cerevisiae deletion strains, locus YNL233W, strain BNI4, stronger effect = lower value 1 | S. cerevisiae deletion strains, locus YNL250W, strain rad50, stronger effect = lower value 0.998 | S. cerevisiae deletion strains, locus YNL271C, strain bni1, stronger effect = lower value 1.01 | S. cerevisiae deletion strains, locus YNL298W, strain CLA4, stronger effect = lower value 1.02 | S. cerevisiae deletion strains, locus YNL307C, strain MCK1, stronger effect = lower value 1.02 | S. cerevisiae deletion strains, locus YNL322C, strain KRE1 (second series), stronger effect = lower value 1.01 | S. cerevisiae deletion strains, locus YNL322C, strain KRE1, stronger effect = lower value 1.01 and 1.02 | S. cerevisiae deletion strains, locus YNR049C, strain mso1, stronger effect = lower value 1.02 | S. cerevisiae deletion strains, locus YNR052C, strain pop2, stronger effect = lower value 1.01 | S. cerevisiae deletion strains, locus YOL006C, strain TOP1, stronger effect = lower value 0.943 | S. cerevisiae deletion strains, locus YOL012C, strain htz1 0.973 | S. cerevisiae deletion strains, locus YOL147C, strain pex11, stronger effect = lower value 1.02 | S. cerevisiae deletion strains, locus YOR001W, strain rrp6, stronger effect = lower value 0.954 | S. cerevisiae deletion strains, locus YOR061W, strain CKA2, stronger effect = lower value 1 | S. cerevisiae deletion strains, locus YOR069W, strain VPS5, stronger effect = lower value 1.01 | S. cerevisiae deletion strains, locus YOR070C, strain gyp1, stronger effect = lower value 1 | S. cerevisiae deletion strains, locus YOR080W, strain dia2, stronger effect = lower value 1 | S. cerevisiae deletion strains, locus YOR083W, strain WHI5 (second series), stronger effect = lower value 0.999 | S. cerevisiae deletion strains, locus YOR083W, strain WHI5, stronger effect = lower value 1.02 | S. cerevisiae deletion strains, locus YOR106W, strain vam3, stronger effect = lower value 1.04 | S. cerevisiae deletion strains, locus YOR136W, strain idh2, stronger effect = lower value 1.02 | S. cerevisiae deletion strains, locus YOR144C, strain elg1, stronger effect = lower value 1.01 | S. cerevisiae deletion strains, locus YOR184W, strain ser1, stronger effect = lower value 1.04 | S. cerevisiae deletion strains, locus YOR231W, strain MKK1, stronger effect = lower value 0.995 | S. cerevisiae deletion strains, locus YOR265W, strain rbl2, stronger effect = lower value 1.02 | S. cerevisiae deletion strains, locus YOR270C, strain vph1, stronger effect = lower value 0.988 | S. cerevisiae deletion strains, locus YOR290C, strain snf2, stronger effect = lower value 1.06 | S. cerevisiae deletion strains, locus YOR316C, strain cot1, stronger effect = lower value 1.02 | S. cerevisiae deletion strains, locus YPL051W, strain arl3, stronger effect = lower value 1.03 | S. cerevisiae deletion strains, locus YPL055C, strain LGE1, stronger effect = lower value 1.02 | S. cerevisiae deletion strains, locus YPL078C, strain atp4, stronger effect = lower value 1.04 | S. cerevisiae deletion strains, locus YPL106C, strain sse1, stronger effect = lower value 1.05 | S. cerevisiae deletion strains, locus YPL240C, strain hsp82, stronger effect = lower value 0.998 | S. cerevisiae deletion strains, locus YPL241C, strain CIN2, stronger effect = lower value 1 | S. cerevisiae deletion strains, locus YPL256C, strain CLN2, stronger effect = lower value 0.964 | S. cerevisiae deletion strains, locus YPR119W, strain clb2, stronger effect = lower value 1.01 | S. cerevisiae deletion strains, locus YPR141C, strain kar3, stronger effect = lower value 1.02 | S. cerevisiae deletion strains, locus YPR163C, strain tif3, stronger effect = lower value 1.02 | S. cerevisiae deletion strains, locus YPR167C, strain met16, stronger effect = lower value 1.02 | S. cerevisiae deletion strains, strain wtn01, stronger effect = lower value 1.04 | S. cerevisiae strains, strain wild type, stronger effect = lower value 1
active: S. cerevisiae deletion strains, locus YNL248C, strain rpa49, stronger effect = lower value 1.13 [resistant]

— PubChem BioAssay AID1159580 (chemical genetic matrix, 2015)
